Compounds without any hit were thinned out: in the full panel of roughly 79,000, 15% have a hit. The source made the active and inactive calls. Rule as the data show it: active = growth inhibition above about 70%; inactive = the rest.

The nature of the test: NCI Yeast Anticancer Drug Screen. Data for the sgs1 mgt1 strain (AID 161).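 Also: 0% = growth of cultures given vehicle only.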 The note with it: S. cerevisiae sgs1 mgt1 strain, at 50.0 µM, stronger effect = higher value. The procedure, abridged: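 Test agents were incubated with a DNA-repair-mutant yeast strain. Growth was then read and compared against vehicle-treated controls.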
`COc1cc(/C=N/NC(=O)CN(C)C)cc(OC)c1N(CCCl)CCCl`: the growth inhibition was -15.7% (inactive).

For `CCOP(=O)(O)C1CCCC(C)[N-]1.CCOP(=O)(O)C1CCCC(C)[N-]1.[Cu+2]` (centres undefined), the growth inhibition was 31.7% (inactive).

Turning to `NC(Cc1ccc(Cl)cc1)c1nn[nH]n1` (centres undefined), the growth inhibition is -4.1% (inactive).

Take `Cc1cc(C)[c]([Hg][Cl])c(C)c1`: the growth inhibition is 98.7% (active).

As for `[CH3][Sb]([CH3])([CH3])([I])[I]`, the growth inhibition was 0.15% (inactive).

With `C=C1CC2C3CC=C4CC(OC(C)=O)CCC4(C)C3CCC2(C)C1=O` (centres undefined), the growth inhibition was 6.15% (inactive).

For the compound `CCCC(C)SP(=S)(SC(C)CCC)SC(C)CCC` (centres undefined), the growth inhibition was -1.9% (inactive).

As to `CCCC[S][Sn]([CH2]CCC)([CH2]CCC)[S]CCCC`, the growth inhibition was 94.7% (active).

In the case of `COP1(=S)OCC2CCC[C@@H]2O1` (some centres undefined), the growth inhibition is -33% (inactive).

For the compound `CCOC(C(=O)O)(c1ccccc1)c1ccccc1`, the growth inhibition is 18.5% (inactive).

Turning to `NC(CP(=O)(O)O)C(=O)O` (centres undefined), the growth inhibition is -31.1% (inactive).

As for `CCC12C=CCN3CCC4(C(=C(C(=O)OC)C1)Nc1ccccc14)[C@H]32` (some centres undefined), the growth inhibition is 6% (inactive).

Turning to `N#CCN(CC#N)[N+](=O)[O-]`, the growth inhibition is -14.2% (inactive).

On to `O=CNC(CSC(c1ccccc1)c1ccccc1)C(=O)O` (centres undefined), for which the growth inhibition was -10.9% (inactive).

Consider `O=C(COc1ccccc1Cl)Nc1ccc[n+](Cc2ccc(S(=O)(=O)F)cc2)c1`, for which the growth inhibition is 2.9% (inactive).

With `O=C1CCCN1CC#CCN1C[C@@H]2C3CCC(C3)[C@@H]2C1`, the growth inhibition is 6.25% (inactive).

Consider `CC(=O)OC1CC2(O)C3CCC4CC(O)CCC4(C)C3CCC2(C)C1C1=CC(=O)OC1` (centres undefined), for which the growth inhibition is -9.9% (inactive).

For the compound `ClCCN(CCCl)c1ccc(/C=N/N=C2c3ccccc3-c3ccccc32)cc1`, the growth inhibition was -6.2% (inactive).

In the case of `O[C@H](c1ccccc1)[C@@H](c1ccccc1)N1CCCCC1`, the growth inhibition is -3.65% (inactive).

As for `C/C=C\CC1(C/C=C/C)C(=O)NC(=O)NC1=O`, the growth inhibition is -5.05% (inactive).

Regarding `Nc1ccc(Sc2ccc(N)cc2)cc1`, the growth inhibition was -0.6% (inactive).

As to `COc1ccc2c(c1OC(C)=O)-c1cc(OC(C)=O)cc3c1C(C2)N(C(=O)CN(CCCl)CCCl)CC3` (centres undefined), the growth inhibition is -1.95% (inactive).

Turning to `CCCCOP(=O)(Nc1ccc(Cl)cc1)OCCCC`, the growth inhibition was 99.5% (active).

For the compound `CC1C(C)(C)P(=O)(Oc2cccc3cccnc23)C1(C)C` (centres undefined), the growth inhibition was 84.5% (active).

On to `O=[N+]([O-])c1c(Cl)cc(Cl)c([N+](=O)[O-])c1Cl`, for which the growth inhibition was 17.1% (inactive).

As to `COc1ccc2c3c1OC1C(O)C=CC4C(C2)N(N=O)CCC341` (centres undefined), the growth inhibition is -4.2% (inactive).

Regarding `CC(C)C1C=Cc2ccccc21` (centres undefined), the growth inhibition is 4.45% (inactive).

As to `CCOC(=O)C(C#N)c1ccccc1` (centres undefined), the growth inhibition is 18% (inactive).

With `C1CN2CCOC2O1`, the growth inhibition was -9.1% (inactive).

In the case of `CCC(=O)OC1(c2ccccc2)CCN(CCC(O)c2ccccc2)CC1C` (centres undefined), the growth inhibition is 1.45% (inactive).

As for `S=P(Oc1cc(Cl)c(Cl)cc1Cl)(N1CCOCC1)N1CCOCC1`, the growth inhibition is 42% (inactive).

For the compound `CC1CCC2C(C)C3C(CC4C5CCC6CC(O)CCC6(C)C5CCC43C)N2C1` (centres undefined), the growth inhibition is 17.5% (inactive).

As for `CCCCCCCCCCC(=O)O`, the growth inhibition was 24.9% (inactive).

For the compound `Oc1ccccc1C=NCCN=Cc1ccccc1O`, the growth inhibition is -1.1% (inactive).

On to `C=C1[C@@H](C)[C@H]2[C@H](Cc3ccccc3)NC(=O)[C@]23OC(=O)/C=C/[C@H](O)CCC[C@@H](C)C/C=C/[C@H]3[C@@H]1O`, for which the growth inhibition is 24.6% (inactive).

Turning to `O=C/C=C/c1ccco1`, the growth inhibition was -15.2% (inactive).

In the case of `CC(C)c1cc(C(C)C)c(S(=O)(=O)N=[N+]=[N-])c(C(C)C)c1`, the growth inhibition is -31.4% (inactive).

For `N#CC(C#N)=Cc1ccccc1O`, the growth inhibition was -1.95% (inactive).

As to `CC(C)c1cc2c(cc1O)C1(C)CCCC(C)(C)C1=CC2=O` (centres undefined), the growth inhibition was -8.15% (inactive).

Source of the values: PubChem BioAssay (NCI).
